# Measured values taken from PubChem BioAssay (Tox21).
# Records with an inconclusive call do not appear. The source made the active and inactive calls. Calls come from the whole dose curve.
# Experiment: Nuclear factor erythroid 2-related factor 2/antioxidant responsive element (Nrf2/ARE) small molecule agonists: luciferase reporter gene qHTS assay in human keratinocytes (AID 1919969); note: nearly all actives have a fitted effect of over 35% in size
# Conditions: KeratinoSens HaCaT ARE-luciferase, luminescence, 24 h; series mostly up to 92.4 µM; activity, positive = activation: at the top concentration
# Text: National Center for Advancing Translational Sciences [NCATS]
# Division of Preclinical Innovation [DPI]
# U.S. Environmental Protection Agency [EPA]
# National Institutes of Environmental Health Sciences [NIEHS]
# National Toxicology Program [NTP]
# U.S. Food and Drug Administration [FDA]
# Oxidative stress has been implicated in the pathogenesis of a variety of diseases ranging from cancer to neurodegeneration. The antioxidant response element (ARE) signaling pathway plays an important role in the amelioration of oxidative stress. The KeratinoSens (Givaudan, Switzerland) is an in vitro test method which quantifies luciferase induction as a measure of activation of Keap1-Nrf2-antioxidationt/electrophile response element (ARE) dependant pathway in HaCaT human keratinocytes stably transfected with a selectable plasmid. The KeratinoSens assay is a cell-based assay with a reporter cell line to detect potential skin sensitizers by their ability to induce the Nrf2/ARE-response. The activation of the report gene under culture conditions can be detected by ONE-Glo Luciferase Assay System (Promega, Madison, WI). This cell line has been used to screen the Tox21 10K compound library to identify agonists that induce oxidative stress. The cytotoxicity of the Tox21 compound library against the KS-ARE cell line was tested in parallel by measuring the cell viability using CellTiter- Fluor assay system (Promega, Madison, WI) in the same wells.
# HaCaT derived cell line KeratinoSens were dispensed at 1,500 cells/5uL/well in 1536-well white wall/solid bottom plates using a Multidrop Combi (ThermoFisher Scientific, Waltham, MA) dispenser. After the assay plates were incubated at 37 C/5% CO2 for 5 h, 23 nL of compounds dissolved in DMSO, positive controls or DMSO only was transferred to the assay plate by a pintool workstation (Kalypsys, San Diego, CA). The plates were incubated at 37 C/5% CO2 for 23 h, followed by addition of 1uL/well of CellTiter-Fluor reagent into the assay plates using a Flying Reagent Dispenser (Aurora Discovery, San Diego, CA) for cell viability readout that measures cytotoxicity. After 1 h incubation at 37 C/5% CO2 the fluorescence intensity was measured using a ViewLux (PerkinElmer, Shelton, CT) plate reader. Then 4uL/well of One-Glo were added using a Flying Reagent Dispenser. After the plates were incubated at room temperature for 30 min, the luminescence intensity in the assay plates was measured using ViewLux plate reader.
# % is set by controls: 0 for no effect and ±100 for the full control effect; potency is the fitted concentration of half-maximal effect.
Compound,"activity, positive = activation",Potency
Nc1ccc(S(=O)(=O)Nc2ccccn2)cc1,9.97% [at 42.5 µM] (inactive),
CCC(=O)O[C@]1(C(=O)COC)[C@@H](C)C[C@H]2[C@@H]3CCC4=CC(=O)C=C[C@]4(C)C3(F)[C@@H](O)C[C@@]21C (stereo not given in full),3.11% [at 42.5 µM] (inactive),
CCCCCCCC[N+](CCCCCCCC)(CCCCCCCC)CCCCCCCC,-13% (inactive),
CO[C@@]1(NC(=O)CSCC#N)C(=O)N2C(C(=O)O)=C(CSc3nnnn3C)CS[C@@H]21,5.25% [at 42.5 µM] (inactive),
CCCCCCCCCCC(=O)O,-2.14% (inactive),
O=C(/C=C/c1ccccc1)OCCCc1ccccc1,9.71% (inactive),
CC(C)C(O)C(C)(C)CO (stereo not given),-22.9% (inactive),
CCOC(=O)C1=C(C)NC(C)=C(C(=O)OC)C1c1cccc(Cl)c1Cl (stereo not given),-13.5% [at 42.5 µM] (inactive),
N[C@H]1CN(c2c(F)cc3c(=O)c(C(=O)O)cn(C4C[C@H]4F)c3c2Cl)CC12CC2 (stereo not given in full),-9.83% [at 42.5 µM] (inactive),
O=CN1CCCCC1,-7.71% (inactive),
C/C=C(\C)C(=O)OCC/C=C\CC,-5.86% (inactive),
CCOC(=O)CC(C)O (stereo not given),-11.1% (inactive),
Nc1nnc(-c2cccc(Cl)c2Cl)c(N)n1,-3.82% [at 42.5 µM] (inactive),
O=C(O)CCSCCC(=O)O,-12.7% (inactive),
CO/N=C(\C(=O)N[C@@H]1C(=O)N2C(C(=O)O)=C(CSc3nc(=O)c(O)nn3C)CS[C@H]12)c1csc(N)n1,0.884% [at 42.5 µM] (inactive),
COc1ccc(/C(C)=C/C(=O)O)c(OC)c1,-0.0029% [at 42.5 µM] (inactive),
CCCCOC(=O)C(C)O (stereo not given),4.06% (inactive),
CCC1(CO)COCOC1,-5.77% (inactive),
CN1C(=O)c2ccc([N+](=O)[O-])cc2C1=O,-0.863% (inactive),
CCOC(=O)NNc1ccc(N(CC)CC(C)O)nn1 (stereo not given),3.83% [at 42.5 µM] (inactive),

Compound,"activity, positive = activation",Potency
CN1CCN(C2=Nc3cc(F)ccc3Cc3ccccc32)CC1,-1.37% [at 42.5 µM] (inactive),
CCOc1cccc(N)c1,0.702% (inactive),
CCn1ccnc1CC1COc2ccccc2O1 (stereo not given),6.69% [at 42.5 µM] (inactive),
O=C(O)C1(C(=O)O)CCC1.[NH2-].[NH2-].[Pt+2],-0.481% [at 42.5 µM] (inactive),
CCN1CCC[C@H]1CNC(=O)c1cc(S(N)(=O)=O)ccc1OC,-0.158% [at 42.5 µM] (inactive),
COc1cc(C)ccc1O,-0.608% (inactive),
C=CC(=O)OCC(O)COc1ccccc1 (stereo not given),,68.6 µM (active)
CCc1cc(S(=O)(=O)O)c2cc(C(C)C)cccc1-2,0.0125% [at 42.5 µM] (inactive),
CC(C)CC(C)CC(C)CC(C)COC(=O)c1ccccc1C(=O)OCC(C)CC(C)CC(C)CC(C)C (stereo not given),0% (inactive),
CCCCCCCCCCCC(=O)N(CC)CC,28.4% (inactive),
CC(C)(C)C(=O)OCOC(=O)[C@@H]1N2C(=O)[C@@H](NC(=O)[C@H](N)c3ccccc3)[C@H]2SC1(C)C,-1.26% [at 42.5 µM] (inactive),
CC(C)NCC(O)COc1ccc(COCCOC(C)C)cc1 (stereo not given),3.96% [at 42.5 µM] (inactive),
O=C1c2ccccc2C(=O)C1c1ccccc1,-5.1% [at 42.5 µM] (inactive),
N#Cc1cscn1,-2.09% (inactive),
CC(C)C[C@H](NC(=O)OCC1c2ccccc2-c2ccccc21)C(=O)O,,0.611 µM (active)
NCCS,5.79% [at 42.5 µM] (inactive),
CCc1cccc(CC)c1NC(=O)CN(CC(=O)O)CC(=O)O,-1.21% [at 42.5 µM] (inactive),
Cc1cccc(Oc2ccccc2)c1,14.8% (inactive),
Nc1ccc2cc(S(=O)(=O)O)cc(O)c2c1,-15.3% (inactive),
Cc1ccc(NC(N)=O)cc1,-5.94% (inactive),
